High-throughput results deposited in PubChem BioAssay by National Center for Advancing Translational Sciences (NCATS).
Hits are enriched below; roughly 7.9% of the tested compounds scored in any of these assays.
KB-3-1 tox – KB-3-1 parental cell cytotoxicity; KB-3-1 viability, CellTiter-Glo ATP luminescence, 72 h; Potency, µM (doses to about 46.1 µM), usual class: cytotoxic; 400,000 tested, 1.4% active; AID 1347075; note: nearly all actives have a fitted effect of over 60% in size
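Screening of KB-3-1 cells (DMEM, 10% FBS, phenol-red free) ran from lowest to highest compound concentration; after 72 h at 37 °C viability was read luminescently and curves fitted.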
HT1080-NT tox – kills 2HG-producing HT-1080-NT fibrosarcoma cells. HT-1080-NT fibrosarcoma viability, CellTiter-Glo ATP luminescence, 48 h. Potency, µM (top dose mostly 46.1 µM), usual class: cytotoxic. 360,000 tested, 1.6% active. AID 686970;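 note: NT is the 2HG producing partner of a matched IDH1 knockdown line; nearly all actives have a fitted effect of over 55% in size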
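Fibrosarcoma NT cells, 750 per well in 5% FBS RPMI, were exposed to compound for 48 hours. Viability: CellTiter-Glo luminescence.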
KB-V1 MDR tox – kills drug-selected multidrug resistant KB-V1 cells; KB-V1 MDR cells viability, CellTiter-Glo, 72 h; Potency, µM (top dose mostly 46.1 µM), most hits filed as cytotoxic; 400,000 tested, 3.4% active; AID 1347076; note: nearly all actives have a fitted effect of over 60% in size
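Drug-selected KB-V1 cells, grown in DMEM lacking phenol red with 10% FBS, receive compound titrations; after three days at 37 degrees C, surviving cell ATP is quantified by CellTiter-Glo luminescence and responses normalized and curve-fitted.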
SW480 rereplic – induces DNA re-replication in SW480 colon adenocarcinoma cells | SW480 DNA re-replication, Hoechst DNA content imaging, 48 h | Potency, µM (titrated, usually from 46.1 µM), most hits filed as activators | 340,000 tested, 1.8% active | AID 624297; note: nearly all actives have a fitted effect of over 55% in size
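Image-based read-out: total Hoechst fluorescence of nuclei (405 nm excitation, 500-530 nm emission), with hits raising the fraction of high-intensity nuclei. SW480 colon cells incubated 48 hr with compounds at 37 C.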
MCF10A rerep – inducers of DNA re-replication in MCF 10A breast cells; 350,000 tested, 2.9% active; Potency, µM (top dose mostly 46.1 µM), actives largely listed as activators; MCF 10A DNA re-replication, Hoechst nuclear intensity, 48 h; note: nearly all actives have a fitted effect of over 50% in size
HT1080 IDH1KD tx – toxicity to HT-1080 IDH1 knockdown cells (counter line) | Potency, µM (series often up to 46.1 µM), hits mostly cytotoxic | AID 686971 | 360,000 tested, 2% active | HT-1080 IDH1 knockdown viability, ATP luminescence, 48 h
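IDH1KD HT-1080 cells, 750/well, RPMI + 5% FBS; compound pinned after 2 h settling; 48 h, 37 °C; CellTiter-Glo luminescence; % activity normalised to DMSO and no-cell wells; curves fitted, classed by r2 and efficacy.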
Each line names hits and unclear results; the compound was inactive in the other large screens. Calls come from the whole dose curve; as a rule, active = well fitted curve in the direction sought with a large enough effect; inconclusive = small, poorly fitted or top-dose-only effect, or another doubt; inactive = no such curve, though single readings can be large; an effect the other way counts as inactive or inconclusive.

CN1CC2=Cc3ccccc3OC23Oc2ccccc2C=C3C1	KB-3-1 tox inconclusive, HT1080-NT tox 16µM, KB-V1 MDR tox inconclusive, SW480 rereplic inconclusive, MCF10A rerep inconclusive, HT1080 IDH1KD tx inconclusive
O=C(N/N=C/c1ccco1)c1ccc(NC(=O)c2ccc(Cl)cc2)cc1	none
COc1ccc(-c2cc(NC=O)c3ncc(-c4ccc(OC)c(OC)c4)n3c2)cc1	KB-3-1 tox 1.64µM, HT1080-NT tox 1.03µM, KB-V1 MDR tox 3.66µM, HT1080 IDH1KD tx 0.581µM (no result: SW480 rereplic, MCF10A rerep)
CCOc1ccc2[nH]c3c(N4CCN(C(=O)c5ccco5)CC4)ncnc3c2c1	HT1080-NT tox inconclusive, SW480 rereplic inconclusive, MCF10A rerep inconclusive, HT1080 IDH1KD tx inconclusive
CNC(=S)N/N=C/c1c(C)nn(-c2ccccc2)c1Cl	HT1080-NT tox inconclusive, KB-V1 MDR tox inconclusive, SW480 rereplic inconclusive, MCF10A rerep inconclusive, HT1080 IDH1KD tx 8.9µM
O=C(Nc1ccccc1N1CCOCC1)C1CCN(S(=O)(=O)c2ccc(F)cc2)CC1	KB-V1 MDR tox inconclusive
Cc1cc(C)c(NC(=O)C2CC(=O)N(Cc3ccccc3)C2)c(C)c1 (stereo not given)	SW480 rereplic 16µM
Cc1csc(=O)n1CC(=O)OCC(=O)c1c(N)n(CC(C)C)c(=O)n(C)c1=O	SW480 rereplic 6.5µM, MCF10A rerep inconclusive
COc1ccc2c(c1)c(=O)oc1cc(OCC(=O)NC3CC3)ccc12	none
CC(=O)c1c(C)[nH]c(C(=O)CSc2nnc(-c3ccccc3)n2Cc2ccc3c(c2)OCO3)c1C	HT1080-NT tox inconclusive, KB-V1 MDR tox inconclusive, SW480 rereplic inconclusive, MCF10A rerep inconclusive, HT1080 IDH1KD tx 23µM
O=C(O)c1ccc(CN2C(=O)CSC2=S)cc1	KB-3-1 tox inconclusive, MCF10A rerep 5.17µM
Cc1ccc(-c2nc3cccnc3o2)cc1NC(=O)COc1ccc(Cl)cc1C	KB-V1 MDR tox inconclusive
O=C(CCCCC(=O)Nc1c(I)cc(I)c(C(=O)O)c1I)Nc1c(I)cc(I)c(C(=O)O)c1I	none
C=CCc1ccc(OCCn2cccc2C=O)c(OC)c1	none
COc1cc(OC)cc(C(=O)NNC(=O)c2ccc3ccccc3n2)c1	KB-3-1 tox inconclusive, HT1080-NT tox inconclusive, KB-V1 MDR tox inconclusive, SW480 rereplic inconclusive, HT1080 IDH1KD tx 21µM
CCOC(=O)C1(C)CCN1C(=O)c1ccccc1C (stereo not given)	none (no result: SW480 rereplic, MCF10A rerep)
CC(=O)Nc1nc(-c2ccc(Br)s2)cs1	none
Cc1cc(C)nc(SCC(=O)NN=C2CCCC2)n1	SW480 rereplic inconclusive
CN(c1ccccc1)c1nc2ccsc2c(=O)s1	none
O=C(O)c1ccc(NS(=O)(=O)c2cccc(S(=O)(=O)c3ccc(Cl)c(Cl)c3)c2)cc1	none
Cc1ccccc1NS(=O)(=O)c1ccc(F)cc1	none
CN(C)CCN1C(=O)c2oc3ccccc3c(=O)c2C1c1cccc(Br)c1 (stereo not given)	KB-V1 MDR tox 10µM
CSc1cccc(CN2CCC(CO)(Cc3cccc(C(F)(F)F)c3)CC2)c1	HT1080-NT tox 21µM, KB-V1 MDR tox inconclusive, MCF10A rerep inconclusive, HT1080 IDH1KD tx 16µM
O=C(c1ccc(Cl)cc1Cl)N1CCN(c2ccccn2)CC1	none
Cc1cc(C#Cc2c(-c3ccccc3)n(C)c3ccccc23)ccc1F	MCF10A rerep 8.2µM
CC(C)C(=O)Nc1ccc(C(=O)c2ccccc2)cc1	KB-V1 MDR tox 13µM
